Data taken from ChEMBL document CHEMBL2218924, “A broad activity screen in support of a chemogenomic map for kinase signalling research and drug discovery” (Biochem J, 2013).

What was measured:
[1] = biological target: T1, cGMP-dependent protein kinase 1 (Homo sapiens) (UniProt Q13976); conditions: at 1 µM
T1 sequence (whole entry): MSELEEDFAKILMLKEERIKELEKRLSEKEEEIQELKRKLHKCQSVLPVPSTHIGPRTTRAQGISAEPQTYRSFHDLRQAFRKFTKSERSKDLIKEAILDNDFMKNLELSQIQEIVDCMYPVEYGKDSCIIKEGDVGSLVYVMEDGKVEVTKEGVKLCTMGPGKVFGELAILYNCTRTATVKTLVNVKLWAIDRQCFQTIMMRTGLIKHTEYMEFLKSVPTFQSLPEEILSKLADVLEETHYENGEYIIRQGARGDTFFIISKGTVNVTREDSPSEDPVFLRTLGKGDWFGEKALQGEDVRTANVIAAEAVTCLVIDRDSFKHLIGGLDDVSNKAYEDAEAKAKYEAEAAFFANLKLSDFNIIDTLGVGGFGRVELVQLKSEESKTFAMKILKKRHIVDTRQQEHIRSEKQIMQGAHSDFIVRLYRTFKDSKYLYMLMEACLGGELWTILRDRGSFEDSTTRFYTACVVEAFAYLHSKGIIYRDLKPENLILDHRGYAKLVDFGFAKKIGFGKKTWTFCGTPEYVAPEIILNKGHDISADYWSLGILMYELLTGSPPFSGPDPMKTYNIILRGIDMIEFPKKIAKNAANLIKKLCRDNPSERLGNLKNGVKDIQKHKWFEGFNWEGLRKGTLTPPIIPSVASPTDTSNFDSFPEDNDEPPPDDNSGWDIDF

[2] = biological target: T1, cGMP-dependent protein kinase 1 (Homo sapiens); conditions: at 10 µM
[3] = biological target: T1, cGMP-dependent protein kinase 1 (Homo sapiens); conditions: at 1 µM; remark: listed apart in the source
[4] = biological target: T1, cGMP-dependent protein kinase 1 (Homo sapiens); conditions: at 10 µM; remark: listed apart in the source
[5] = biological target: T2, MAP kinase-activated protein kinase 5 (Homo sapiens) (UniProt Q8IW41); conditions: at 1 µM
T2 sequence (whole entry): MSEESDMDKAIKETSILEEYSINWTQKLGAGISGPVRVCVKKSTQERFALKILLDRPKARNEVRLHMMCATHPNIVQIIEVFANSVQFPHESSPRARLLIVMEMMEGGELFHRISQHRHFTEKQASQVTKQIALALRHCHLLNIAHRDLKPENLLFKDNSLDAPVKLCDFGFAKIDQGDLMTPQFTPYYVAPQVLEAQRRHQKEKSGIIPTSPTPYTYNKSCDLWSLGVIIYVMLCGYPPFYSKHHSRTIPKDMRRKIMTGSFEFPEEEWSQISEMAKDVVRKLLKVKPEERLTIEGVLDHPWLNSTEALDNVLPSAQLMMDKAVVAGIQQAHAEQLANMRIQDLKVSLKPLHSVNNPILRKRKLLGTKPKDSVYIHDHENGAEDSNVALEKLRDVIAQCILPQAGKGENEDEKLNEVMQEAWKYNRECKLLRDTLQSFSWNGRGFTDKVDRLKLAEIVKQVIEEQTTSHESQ

[6] = biological target: T2, MAP kinase-activated protein kinase 5 (Homo sapiens); conditions: at 10 µM
[7] = biological target: Serine/threonine-protein kinase N2 (Homo sapiens) (UniProt Q16513); conditions: at 1 µM
[8] = biological target: Serine/threonine-protein kinase N2 (Homo sapiens) (UniProt Q16513); conditions: at 10 µM
[9] = biological target: Tyrosine-protein kinase FRK (Homo sapiens) (UniProt P42685); conditions: at 1 µM
[10] = biological target: Tyrosine-protein kinase FRK (Homo sapiens) (UniProt P42685); conditions: at 10 µM

Sequence of Tyrosine-protein kinase FRK (Homo sapiens) (P42685 whole entry): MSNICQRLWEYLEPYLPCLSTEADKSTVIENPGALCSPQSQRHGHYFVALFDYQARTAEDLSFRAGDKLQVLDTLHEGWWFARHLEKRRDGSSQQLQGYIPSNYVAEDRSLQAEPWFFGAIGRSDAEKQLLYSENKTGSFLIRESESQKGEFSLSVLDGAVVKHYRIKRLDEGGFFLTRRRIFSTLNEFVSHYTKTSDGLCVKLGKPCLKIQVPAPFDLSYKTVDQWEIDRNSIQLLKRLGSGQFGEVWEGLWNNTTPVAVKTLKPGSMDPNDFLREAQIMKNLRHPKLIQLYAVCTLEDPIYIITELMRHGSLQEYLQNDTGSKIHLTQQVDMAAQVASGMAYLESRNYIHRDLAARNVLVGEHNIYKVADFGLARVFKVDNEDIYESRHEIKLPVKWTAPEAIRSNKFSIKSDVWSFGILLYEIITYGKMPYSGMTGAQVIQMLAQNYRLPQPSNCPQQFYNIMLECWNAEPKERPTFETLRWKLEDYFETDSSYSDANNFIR
Sequence of Serine/threonine-protein kinase N2 (Homo sapiens) (Q16513 whole entry, looked up): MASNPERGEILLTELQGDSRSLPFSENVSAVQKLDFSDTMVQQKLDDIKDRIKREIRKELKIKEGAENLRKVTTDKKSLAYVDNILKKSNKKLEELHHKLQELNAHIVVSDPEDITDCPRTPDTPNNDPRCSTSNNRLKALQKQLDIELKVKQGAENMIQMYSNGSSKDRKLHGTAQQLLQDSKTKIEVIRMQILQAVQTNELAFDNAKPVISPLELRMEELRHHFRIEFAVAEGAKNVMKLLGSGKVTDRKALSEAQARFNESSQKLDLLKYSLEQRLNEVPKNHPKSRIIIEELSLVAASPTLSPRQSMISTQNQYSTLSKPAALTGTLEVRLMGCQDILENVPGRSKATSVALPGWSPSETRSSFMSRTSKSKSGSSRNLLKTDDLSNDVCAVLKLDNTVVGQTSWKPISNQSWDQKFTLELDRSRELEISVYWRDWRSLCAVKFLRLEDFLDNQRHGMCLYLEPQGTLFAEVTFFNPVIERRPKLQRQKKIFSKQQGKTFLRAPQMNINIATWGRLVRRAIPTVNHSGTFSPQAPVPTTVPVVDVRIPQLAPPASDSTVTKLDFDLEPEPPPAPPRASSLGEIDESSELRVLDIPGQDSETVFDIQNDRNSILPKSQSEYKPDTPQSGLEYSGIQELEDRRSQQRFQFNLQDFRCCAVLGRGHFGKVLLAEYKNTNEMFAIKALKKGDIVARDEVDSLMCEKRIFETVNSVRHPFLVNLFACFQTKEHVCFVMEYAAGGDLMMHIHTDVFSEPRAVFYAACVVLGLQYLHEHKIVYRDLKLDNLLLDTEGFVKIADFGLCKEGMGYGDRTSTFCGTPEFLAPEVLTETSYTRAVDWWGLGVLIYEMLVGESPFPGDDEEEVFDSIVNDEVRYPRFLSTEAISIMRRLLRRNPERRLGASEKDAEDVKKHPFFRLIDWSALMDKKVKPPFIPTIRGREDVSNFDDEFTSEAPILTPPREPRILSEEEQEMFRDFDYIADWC

SMILES | residual activity [1] [%] | residual activity [2] [%] | residual activity [3] [%] | residual activity [4] [%] | residual activity [5] [%] | residual activity [6] [%] | residual activity [7] [%] | residual activity [8] [%] | residual activity [9] [%] | residual activity [10] [%]
CO[C@H]1[C@@H](OC)C[C@H](C)[C@@H](OC)C2=CC(=O)C=C(NC(=O)/C(C)=C/C=C/[C@H](OC)[C@@H](OC(N)=O)/C(C)=C/[C@@H]1C)C2=O | 102 | 105 | 85 | 81 | 107 | 95 | 111 | 96 | 114 | 93
O=C1NC(=O)/C(=C\c2ccc3nccnc3c2)S1 | 125 | 97 | 80 | 62 | 96 | 93 | 103 | 94 | 110 | 93
COc1ccc(C(=O)Nc2sc3c(c2C(N)=O)CCCC3)cc1OC | 104 | 88 | 79 | 90 | 59 | 76 | 88 | 114 | 91 | 80
Oc1n[nH]c2nnc(-c3c(-c4ccccc4)nn4ccccc34)cc12 | 99 | 100 | 89 | 78 | 115 | 112 | 86 | 86 | 88 | 92
Cc1ccc(NC2=CC(=O)c3sc(C)nc3C2=O)cc1 | 91 | 95 | 105 | 88 | 110 | 114 | 93 | 89 | 87 | 90
c1ccc(-c2n[nH]cc2-c2ccnc3ccccc23)nc1 | – | – | – | – | 73 | 90 | 89 | 103 | 84 | 25
CC(C)n1cnc2/c(=N/c3cccc(Cl)c3)nc(NCCO)[nH]c21 | 92 | 106 | 94 | 72 | 105 | 88 | 86 | 62 | 75 | 29
CC[n+]1c(/C=C/N(C)c2ccccc2)n(-c2ccccc2)c2ccc(-c3nc4ccccc4s3)cc21 | 105 | 80 | 87 | 60 | 104 | 133 | 94 | 77 | 108 | 123
Cc1cccc(-c2[nH]c(C(C)(C)C)nc2-c2ccc3c(c2)OCO3)n1 | – | – | – | – | 92 | 77 | – | – | – | 92
Nc1nc(Nc2ccc(S(N)(=O)=O)cc2)nn1C(=S)Nc1c(F)cccc1F | – | – | – | – | 32 | 2 | 5 | 2 | 20 | 0
CC(=O)c1ccc(N2CCOCC2)cc1O | – | – | – | – | 77 | 109 | 100 | 109 | 109 | 99
N#Cc1cnc2cnc(NCc3cccnc3)cc2c1Nc1ccc(F)c(Cl)c1 | 4 | 9 | – | – | 78 | 101 | 4 | 3 | 28 | 22
COc1cc2ncnc(Nc3ccc(Oc4ccccc4)cc3)c2cc1OC | 119 | 143 | 76 | 110 | 120 | 118 | 91 | 120 | 39 | 7
COc1cc2ncnc(Nc3ccc(NC(=O)c4ccccc4)cc3)c2cc1OC | 105 | 99 | 90 | – | 105 | 76 | – | – | 109 | 76
O=c1c2ccccc2[nH]c(=S)n1CCN1CCC(=C(c2ccc(F)cc2)c2ccc(F)cc2)CC1 | 107 | 103 | 86 | 87 | 94 | 74 | 114 | 109 | 101 | 89
O=[N+]([O-])c1ccc(-c2nc(-c3ccc(F)cc3)c(-c3ccncc3)[nH]2)cc1 | 98 | 103 | 105 | 92 | 112 | 107 | 119 | 93 | 57 | 60
N#C/C(=C(\N)Sc1ccc(N)cc1)c1ccccc1C(F)(F)F | 97 | 95 | 100 | 33 | 91 | 90 | 68 | 48 | 94 | 95
CN(C)CCCn1cc(C2=C(c3c[nH]c4ccccc34)C(=O)NC2=O)c2ccccc21 | 60 | 14 | 34 | 6 | 125 | 107 | 23 | 6 | – | 84
CCN(CC)C(=O)c1ccc(Nc2nc(OCC3CCCCC3)c3nc[nH]c3n2)cc1 | – | – | – | – | – | 12 | 66 | 12 | 78 | 38
